# About 220 (0.56%) of roughly 39,000 compounds showed activity. What follows is part of a selection rich in actives, with near analogues and random picks from the rest.
# Test system: Escherichia coli K-12 BW25113
# Assay: relative growth (OD600 normalised to plate interquartile mean) (fraction); higher = less growth inhibition, active = 0.2 or less
# Settings: 50 µM; LB; incubation time: overnight (16-24 h)
# 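Note: Wild-type cells incubated without shaking, value is the mean of two biological replicates.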
row,SMILES,relative growth
1,Cn1nnnc1SCC1=C(C(=O)[O-])N2C(=O)C(NC(=O)C(OC=O)c3ccccc3)C2SC1.[Na+] (configuration not stated),0.365 (inactive)
2,C[C@H](CO)N1C[C@H](C)[C@@H](CN(C)S(C)(=O)=O)OCc2cnnn2CCCC1=O,1.07 (inactive)
3,CC(C)CCCC(=O)N[C@@H](CCNCS(=O)(=O)O)C(=O)N[C@H](C(=O)N[C@@H](CCNCS(=O)(=O)O)C(=O)N[C@H]1CCNC(=O)[C@H]([C@@H](C)O)NC(=O)[C@H](CCNCS(=O)(=O)O)NC(=O)[C@H](CCNCS(=O)(=O)O)NC(=O)[C@H](CC(C)C)NC(=O)[C@H](CC(C)C)NC(=O)[C@H](CCNCS(=O)(=O)O)NC1=O)[C@@H](C)O,0.0299 (active)
4,NCC[C@@H]1CC[C@H](NC(=O)C2CC2)[C@H](CO)O1,0.995 (inactive)
5,CC[C@H]1OC(=O)[C@H](C)[C@@H](O[C@H]2C[C@@](C)(OC)[C@@H](O)[C@H](C)O2)[C@H](C)[C@@H](O[C@@H]2O[C@H](C)C[C@H](N(C)C)[C@H]2O)[C@](C)(O)C[C@@H](C)C(=O)[C@H](C)[C@@H](O)[C@]1(C)O,0.0484 (active)
6,COc1ccccc1S(=O)(=O)N(C)C[C@H]1OCc2cn(nn2)CCCC(=O)N([C@@H](C)CO)C[C@H]1C,1.05 (inactive)
7,CCCCCCCCCCCCCCCC[N+](C)(C)Cc1ccccc1.[Cl-],0.0933 (active)
8,O=C1OC(CN2CCOCC2)CN1N=Cc1ccc([N+](=O)[O-])o1 (configuration not stated),0.575 (inactive)
9,COc1ccc(C2=C(NC(=O)c3ccc(OC)cc3-c3cccc(OC)c3)C(=O)c3ccccc3C2=O)cc1,1.01 (inactive)
10,NCC1CCC(N)C(OC2C(N)CC(N)C(OC3OC(CO)C(O)C(N)C3O)C2O)O1 (configuration not stated),0.947 (inactive)
11,COCC#Cc1ccc2c(c1)O[C@H](CN(C)C(=O)C1CCCCC1)[C@H](C)CN([C@H](C)CO)S2(=O)=O,0.988 (inactive)
12,CO/N=C(\C(=O)N[C@@H]1C(=O)N2C(C(=O)O)=C(CSC(=O)c3ccco3)CS[C@H]12)c1csc(N)n1,0.0342 (active)
13,CCC1OC(=O)C(C)C(OC2CC(C)(OC)C(O)C(C)O2)C(C)C(OC2OC(C)CC(N(C)C)C2O)C(C)(O)CC(C)C(=O)C(C)C(O)C1(C)O (configuration not stated),0.408 (inactive)
14,COc1ccc(S(=O)(=O)Nc2ccc3c(c2)C(=O)N([C@@H](C)CO)C[C@@H](C)[C@H](CN(C)Cc2ccc(C(=O)O)cc2)OCCCC[C@@H](C)O3)cc1,0.984 (inactive)
15,C[C@@H]1CN([C@H](C)CO)C(=O)Cc2cc(NC(=O)Nc3ccc(F)cc3)ccc2O[C@@H]1CN(C)S(C)(=O)=O,0.979 (inactive)
16,C[C@@H]1CCCCO[C@@H](CN(C)C(=O)Nc2ccc3c(c2)OCO3)[C@@H](C)CN([C@H](C)CO)C(=O)c2cc(NC(=O)c3ccccc3)ccc2O1,1.01 (inactive)
17,O=C(C[C@H]1C[C@H]2c3cc(NC(=O)Cc4ccncc4)ccc3O[C@H]2[C@H](CO)O1)NCCN1CCCCC1,1.02 (inactive)
18,COc1ccc(CN(C)C[C@@H]2Oc3c(NC(=O)Nc4ccc(C(F)(F)F)cc4)cccc3C(=O)N([C@@H](C)CO)C[C@H]2C)cc1,0.818 (inactive)
19,COc1ccc(S(=O)(=O)Nc2ccc3c(c2)C(=O)N([C@@H](C)CO)C[C@@H](C)[C@H](CN(C)S(=O)(=O)c2cn(C)cn2)OCCCC[C@H](C)O3)cc1,0.989 (inactive)
20,COc1ccc(S(=O)(=O)Nc2ccc3c(c2)C(=O)N([C@@H](C)CO)C[C@H](C)[C@H](CN(C)S(=O)(=O)c2ccc(C)cc2)O3)cc1,1.01 (inactive)
21,C[C@@H]1CCCCO[C@@H](CN(C)C(=O)Nc2ccc3c(c2)OCO3)[C@@H](C)CN([C@@H](C)CO)C(=O)c2cc(NS(=O)(=O)c3ccccc3)ccc2O1,1.01 (inactive)

row,SMILES,relative growth
1,C[C@@H]1CN([C@H](C)CO)C(=O)c2cc(NC(=O)Nc3ccc(C(F)(F)F)cc3)ccc2O[C@@H]1CN(C)Cc1ccc(-c2ccccc2)cc1,0.996 (inactive)
2,CC(=O)OCC1=C[C@@H]2OC(=O)C3=CO[C@@H](O[C@H]4O[C@H](CO)[C@@H](O)[C@H](O)[C@H]4O)[C@H]1[C@@H]32,1.01 (inactive)
3,C=C(CC[C@@H](C)[C@H]1CC[C@@]2(C)C3=C(C[C@H](O)[C@]12C)[C@@]1(C)CC[C@@H](OC(=O)CC(=O)O)C(C)(C)[C@@H]1CC3)[C@@H](C)C(=O)O,0.89 (inactive)
4,C[C@@H]1CN([C@H](C)CO)C(=O)Cc2cc(NC(=O)Cn3cnnn3)ccc2O[C@H]1CN(C)Cc1ccncc1,0.971 (inactive)
5,CON=C(C(=O)NC1C(=O)N2C(C(=O)O)=C(C[N+]3(C)CCCC3)CSC12)c1csc(N)n1.[Cl-] (configuration not stated),0.0437 (active)
6,N=c1sccn1CC(=O)O,1.04 (inactive)
7,CN(C)CC(=O)N[C@@H]1CC[C@@H](CC(=O)O)O[C@@H]1CO,0.983 (inactive)
8,C[C@H]1[C@H](NC(=O)/C(=N\OC(C)(C)C(=O)O)c2csc(N)n2)C(=O)N1S(=O)(=O)O,0.0312 (active)
9,C[C@@H]1CCCCO[C@@H](CN(C)C(=O)Nc2ccc3c(c2)OCO3)[C@H](C)CN([C@H](C)CO)C(=O)c2cc(NS(=O)(=O)c3ccc(F)cc3)ccc2O1,1.01 (inactive)
10,CC1C(NC(=O)C(=NOC(C)(C)C(=O)O)c2csc(N)n2)C(=O)N1S(=O)(=O)O (configuration not stated),0.0499 (active)
11,Cc1ccc(-c2ccc3c(c2)O[C@@H](CN(C)Cc2cncnc2)[C@H](C)CN([C@H](C)CO)S3(=O)=O)cc1,1.01 (inactive)
12,CC[C@H]1OC(=O)[C@H](C)[C@@H](O[C@H]2C[C@@](C)(OC)[C@@H](O)[C@H](C)O2)[C@H](C)[C@@H](O[C@@H]2O[C@H](C)C[C@H](N(C)C)[C@H]2O)[C@](C)(O)C[C@@H](C)[C@@H]2N[C@@H](COCCOC)O[C@H]([C@H]2C)[C@]1(C)O,0.469 (inactive)
13,O=C(NCO)c1ccc([N+](=O)[O-])cc1,1.02 (inactive)
14,CCCCCCCCCCCCCCCC(=O)OC[C@H](NC(=O)C(Cl)Cl)[C@H](O)c1ccc([N+](=O)[O-])cc1,0.604 (inactive)
15,Cc1ccc(S(=O)(=O)N(C)C[C@@H]2Oc3c(NC(=O)Nc4cccc5ccccc45)cccc3C(=O)N([C@H](C)CO)C[C@@H]2C)cc1,1 (inactive)
16,C[C@H]1CN([C@@H](C)CO)C(=O)Cc2cc(NS(=O)(=O)c3ccccc3)ccc2O[C@@H]1CN(C)S(C)(=O)=O,0.961 (inactive)
17,C[C@@H]1CN([C@H](C)CO)C(=O)c2cc(NS(=O)(=O)c3cccs3)ccc2O[C@H]1CN(C)Cc1ccc(-c2ccccc2)cc1,0.997 (inactive)
18,Cc1ccc(S(=O)(=O)N(C)C[C@H]2Oc3ccc(NS(=O)(=O)c4ccccc4)cc3CC(=O)N([C@@H](C)CO)C[C@H]2C)cc1,0.993 (inactive)
19,CN(Cc1ccccc1)C(=O)[C@H](Cc1ccc2ccccc2c1)NC(=O)[C@@H]1CCCN1C(=O)Nc1ccccc1[N+](=O)[O-],1.04 (inactive)
20,O=c1[nH]c(=O)n(C2CC(O)C(CO)O2)cc1F (configuration not stated),0.0526 (active)
21,O=C1CN(/N=C/c2ccc([N+](=O)[O-])o2)C(=O)N1,0.031 (active)

row,SMILES,relative growth
1,CN(C)c1cc(NC(=O)CNC(C)(C)C)c(O)c2c1CC1CC3C(N(C)C)C(O)=C(C(N)=O)C(=O)C3(O)C(O)=C1C2=O (configuration not stated),1.06 (inactive)
2,CN(C)c1cc(CNCC(C)(C)C)c(O)c2c1C[C@H]1C[C@H]3[C@H](N(C)C)C(=O)[C@H](C(N)=O)C(=O)[C@@]3(O)C(=O)[C@@H]1C2=O,0.0692 (active)
3,CCn1cc(C(=O)O)c(=O)c2cnc(N3CCCC3)nc21,1.09 (inactive)
4,C[C@H]1CN([C@@H](C)CO)C(=O)c2cccc(NS(=O)(=O)c3cccs3)c2O[C@@H]1CN(C)S(=O)(=O)c1ccc(F)cc1,1.02 (inactive)
5,Cl.O=C1CC2(CCCC2)CC(=O)N1CCCCN1CCN(c2ncccn2)CC1,0.0493 (active)
6,CC[C@@H]1OC(=O)[C@@H](C)[C@H](O[C@H]2C[C@@](C)(OC)[C@@H](O)[C@H](C)O2)[C@@H](C)[C@H](O)[C@@](C)(O[C@@H]2O[C@H](C)C[C@H](N(C)C)[C@H]2O)C[C@H](C)C(=O)[C@@H](C)[C@H](O)[C@@]1(C)O,0.427 (inactive)
7,C[C@@H]1CN([C@H](C)CO)C(=O)c2cc(NS(=O)(=O)c3ccc(F)cc3)ccc2O[C@H]1CN(C)S(=O)(=O)c1cn(C)cn1,1.04 (inactive)
8,CN(C)c1cc(NC(=O)CNC(C)(C)C)c(O)c2c1C[C@H]1C[C@H]3[C@H](N(C)C)C(=O)C(C(N)=O)=C(O)[C@@]3(O)C(=O)[C@H]1C2=O,1 (inactive)
9,C[C@H]1CN([C@@H](C)CO)C(=O)c2cc(N(C)C)ccc2O[C@H]1CN(C)S(C)(=O)=O,0.993 (inactive)
10,C[C@@H]1CN([C@H](C)CO)S(=O)(=O)c2ccc(Br)cc2O[C@@H]1CN(C)C(=O)NC1CCCC1,0.989 (inactive)
11,COc1ccc(S(=O)(=O)N(C)C[C@H]2OCCCC[C@H](C)Oc3ccc(NS(=O)(=O)c4cn(C)cn4)cc3C(=O)N([C@@H](C)CO)C[C@@H]2C)cc1,1 (inactive)
12,COCC1=C(C(=O)OC(C)OC(=O)OC(C)C)N2C(=O)C(NC(=O)C(=NOC)c3csc(N)n3)C2SC1 (configuration not stated),0.551 (inactive)
13,Cc1cc(O)c(C=O)c(O)c1C(=O)O,1.07 (inactive)
14,Cc1ccc(S(=O)(=O)N2C[C@@H](O)COC[C@H]3O[C@H](CC(=O)N[C@H]4CCN(Cc5ccccc5)C4)CC[C@@H]32)cc1,1.01 (inactive)
15,CCCN(C)C[C@@H]1OCCCC[C@H](C)Oc2ccc(NC(=O)CCC(F)(F)F)cc2C(=O)N([C@@H](C)CO)C[C@@H]1C,1 (inactive)
16,C[C@@H]1CCCCO[C@@H](CN(C)CC2CCCCC2)[C@@H](C)CN([C@H](C)CO)C(=O)c2cc(NS(=O)(=O)c3ccccc3)ccc2O1,0.975 (inactive)
17,Cn1c(=O)oc2cc(S(=O)(=O)N3CCC[C@H](C(=O)NN4CCOCC4)C3)ccc21,0.99 (inactive)
18,CC1(C)SC2C(NC(=O)C(N)c3ccccc3)C(=O)N2C1C(=O)[O-].[Na+] (configuration not stated),1.06 (inactive)
19,CO[C@@]12[C@@H]3N[C@@H]3CN1C1=C(C(=O)C(N)=C(C)C1=O)[C@@H]2COC(N)=O,0.0651 (active)
20,CCn1cc(C(=O)O)c(=O)c2cc(F)c(N3CCNCC3)nc21,0.049 (active)
